According to PubChem BioAssay (NCI):
This is part of a sample that, as a whole, favours compounds with a hit. Of some 83,000 tested, about 20% had one in any assay.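 Compound tested at a single concentration for 48 hours in 96-well plates; a percent growth value below 10 was scored as active.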 Activity calls are given as the source filed them.

Each compound was assayed on MALME-3M melanoma (assay: NCI-60 one-dose screen, 48 h (100 = growth as untreated, 0 = no growth, -100 = all killed)). Details: 10 µM unless noted.

Question: With `CC(=O)O[C@H]1C(=O)[C@@]2(C)C([C@H](OC(=O)c3ccccc3)[C@]3(O)C[C@H](OC(=O)[C@H](O)[C@@H](NC(=O)c4ccccc4)c4ccccc4)C(C)=C1C3(C)C)[C@]1(OC(C)=O)CO[C@@H]1C[C@@H]2O` (some centres not stated) as the compound, how does the growth read?
Answer: 57.3% (inactive)

Question: With `CCCCCCCC/C=C/CCCCCCCC1=NC(C)(C)CN1CC(C)O` (configuration not stated) as the compound, how does the growth read?
Answer: 68.5% (inactive)

Question: With `COc1cc(C2NC(c3ccc(Cl)cc3)C(C)C(=NC(=O)c3cnccn3)C2C)cc(OC)c1OC` (configuration not stated) as the compound, how does the growth read?
Answer: 79.8% (inactive)

Question: How did the growth turn out when `C[C@@H]1CC[C@H]2[C@@H](C)C(O)O[C@@H]3O[C@]4(C)CC[C@@H]1[C@]32OO4` (some centres not stated) was run?
Answer: 28.3% (inactive)

Question: With `C/C(=C\CCc1ccsc1)CC/C=C(\C)CCCN1CCN(CCO)CC1` as the compound, how does the growth read?
Answer: -14.4% (active)

Question: For `CN1COc2ccc3ccccc3c2C1`, which growth is on record?
Answer: 111% (inactive)

Question: For `COc1ccc(-c2cnnn2-c2cc(OC)c3c(c2)OCO3)cc1`, which growth is on record?
Answer: 34.4% (inactive)

Question: For `Nc1c2ccccc2nc2ccccc12` (tested in a mixture with another compound), which growth is on record?
Answer: 27% (inactive)

Question: For `CCOC(=O)C1=C(C)N2C(=NC3=C(CCC/C3=C\c3ccc(Cl)cc3)C2c2ccc(Cl)cc2)S1` (configuration not stated), which growth is on record?
Answer: 77% (inactive)

Question: Which growth does the source give for `CCN(CC)CCCCNc1c2ccccc2[n+](C)c2c1[nH]c1ccccc12` here?
Answer: -63.9% (active)

Question: For `Cn1cc(-c2csc(-c3c[nH]c4ncccc34)n2)c2cc(F)cnc21`, which growth is on record?
Answer: 95.5% (inactive)

Question: With `Nc1ccccc1-c1ccc([N+](=O)[O-])cc1` as the compound, how does the growth read?
Answer: 111% (inactive)

Question: With `Cc1ccc(NC(=O)Nc2ccc(-c3cccnc3)cc2N2CCC(CO)CC2)cc1` as the compound, how does the growth read?
Answer: 25.5% (inactive)

Question: With `NNC(=O)C1CC2c3ccccc3C1c1ccccc12` (configuration not stated) as the compound, how does the growth read?
Answer: 123% (inactive)

Question: For `O=C(OC[C@H]1O[C@H](OC(=O)c2cc(O)c(O)c(OC(=O)c3cc(O)c(O)c(O)c3)c2)[C@H](OC(=O)c2cc(O)c(O)c(OC(=O)c3cc(O)c(O)c(O)c3)c2)[C@@H](OC(=O)c2cc(O)c(O)c(OC(=O)c3cc(O)c(O)c(O)c3)c2)[C@@H]1OC(=O)c1cc(O)c(O)c(OC(=O)c2cc(O)c(O)c(O)c2)c1)c1cc(O)c(O)c(OC(=O)c2cc(O)c(O)c(O)c2)c1`, which growth is on record?
Answer: 49% (inactive)

Question: How did the growth turn out when `NS(=O)(=O)c1ccc(NC2=C(Cl)C(=O)c3ccccc3C2=O)cc1` was run?
Answer: 135% (inactive)

Question: `CCOC(=O)C1=C(COCCN)NC(C)=C(C(=O)OC)C1c1ccccc1Cl` (configuration not stated) was tested. Which growth did it give?
Answer: 74% (inactive)

Question: `CN(C)c1nc(N)nc(Cn2c(-c3nonc3N)nc3ccccc32)n1` was tested. Which growth did it give?
Answer: 88% (inactive)

Question: With `COC(=O)[C@]1(C(C)C)N[C@H](c2cn(-c3ccccc3)nc2-c2ccccc2)[C@@H]2C(=O)N(c3ccc(Cl)cc3)C(=O)[C@@H]21` as the compound, how does the growth read?
Answer: 107% (inactive)

Question: How did the growth turn out when `Cn1cnc([N+](=O)[O-])c1S(=O)(=O)Oc1ccc(Cl)cc1` was run?
Answer: -70.4% (active)

Question: How did the growth turn out when `O=C(/C=C/c1ccccc1Cl)c1ccc(O)cc1` was run?
Answer: 93.1% (inactive)

Question: `O=C(Cc1ccccn1)C(F)(F)C(F)(F)C(F)(F)F` was tested. Which growth did it give?
Answer: 110% (inactive)

Question: `Cn1c(=O)c2nc(SCc3ccccc3)n(C)c2n(C)c1=O` was tested. Which growth did it give?
Answer: 143% (inactive)

Question: With `COc1ccc2c(c1)nc(N)c1c3ccccc3cn21` as the compound, how does the growth read?
Answer: 65.2% (inactive)

Question: How did the growth turn out when `CCCCCCCC/C=C\CCCCCCCCOc1ccccc1CC(=O)NCC[N+]1(C)CCCC1` was run?
Answer: 88.3% (inactive)

Question: How did the growth turn out when `O=C(C(=O)N1CCCCC1)c1ccc(OC2OC(CO)C(O)C(O)C2O)cc1` (configuration not stated) was run?
Answer: 101% (inactive)

Question: How did the growth turn out when `O=NC1CC=CCC1c1ccccc1` (configuration not stated) was run?
Answer: 114% (inactive)

Question: How did the growth turn out when `CCC(C)(C)C(=O)O[C@H]1C[C@@H](C)C=C2C=C[C@H](C)[C@H](CC[C@@H]3C[C@@H](O)CC(=O)O3)[C@H]21` was run?
Answer: 94.1% (inactive)

Question: With `C[C@]12CC[C@@H]3c4ccc(O)cc4CC[C@H]3[C@@H]1CC[C@@H]2NS(=O)(=O)c1cccc(Br)c1` as the compound, how does the growth read?
Answer: 63.2% (inactive)

Question: For `NC(=O)NN=C(C1CC1)C1CC1`, which growth is on record?
Answer: 143% (inactive)

Question: Which growth does the source give for `CCC1=C(c2ccc(OC)cc2)C(C)(C)Oc2c1ccc(O)c2CN1CCCC1` here?
Answer: -9.28% (active)

Question: For `CN(C)c1ccc(/C=C\c2ccnc3ccccc23)cc1`, which growth is on record?
Answer: 84.8% (inactive)
